From PubChem BioAssay (NCATS)
Inconclusive results are not listed. Entries that show only a call come without a potency. Activity calls are given as the source filed them. The call rests on the fitted dose curve; in most records, active means well fitted inhibition curve with a large enough effect; inconclusive means small, poorly fitted or top-dose-only effect; inactive means flat fitted curve, though single readings scatter. Square brackets hold non-standard residues; d marks the D form. Peptide text beside a SMILES is read from it. PhLac = O=C(O)[CH](O)Cc1ccccc1; NMeV = CN[CH](C(=O)O)C(C)C

Tested on: CRL-7250
Assay: qHTS assay to identify novel small-molecules to repurpose for Merkel cell carcinoma treatment (AID 1296009); further: nearly all actives have a fitted effect of over 60% in size
Details: MCC and control cell lines, CellTiter-Glo viability, 72 h; series mostly up to 92 µM
Method in brief: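 Cells were incubated with compound for 72 hr at 37 degree celsius before CellTiter-Glo addition. Luminescence was normalized with no-cell wells as full cytotoxicity and DMSO as baseline.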

SMILES | Potency | outcome
CC1(O)CCC2C(C(=O)O)=COC(OC3OC(CO)C(O)C(O)C3OC(=O)/C=C/c3ccc(O)cc3)C21 (stereo not given) | inactive | –
CC1=CC(=O)[C@]2(O[C@@H]3O[C@@H](C)[C@H](O)[C@@H](O)[C@H]3O)C=CO[C@@H](O[C@@H]3O[C@H](CO)[C@@H](O)[C@H](O)[C@H]3O)[C@H]12 | inactive | –
CCC/C=C/C=C/C1CC(O)C2(O)C(=O)OCC12 (stereo not given) | inactive | –
CCOC(=O)c1ccc(NC2CCCCC2)c(N)c1 | inactive | –
Cc1c(N2C(=O)c3ccc(C(=O)O)cc3C2=O)c(=O)n(-c2ccccc2)n1C | inactive | –
COC(=O)[C@H](O)[C@H]1C(C)(C)[C@H](OC(C)=O)[C@@]2(O)C(=O)[C@]1(C)C1CC[C@]3(C)C(CC(=O)O[C@H]3c3ccoc3)[C@]13O[C@@H]32 (stereo not given in full) | inactive | –
C=C1C(=O)OC2CC(C)=C(C(C)CCCO)C(O)C12 (stereo not given) | inactive | –
COc1ccc(/C=C/C(N)=O)cc1OC | inactive | –
C[C@H]1CC[C@H]2[C@@H](C=C[C@@](C)(O)[C@]2(C)C(=O)CCO)C1 | inactive | –
CC(=O)N[C@@H](Cc1c[nH]c2ccccc12)C(=O)N[C@@H](CCC(=O)O)C(=O)N[C@@H](Cc1cnc[nH]1)C(=O)N[C@@H](CC(=O)O)C(=O)Nc1ccc2c(C(F)(F)F)cc(=O)oc2c1 (HELM PEPTIDE1{[ac].W.E.H.D.[O=c1cc(C(F)(F)F)c2ccc(N[*:1])cc2o1]}$$$$V2.0) | inactive | –
CC(=O)OC[C@]1(O)[C@H]2[C@H](OC(=O)CC(C)C)OC=C(CO[C@@H]3O[C@H](CO)[C@@H](O)[C@H](O)[C@H]3O)[C@H]2C[C@@H]1O | inactive | –
CC1[C@@H](O)[C@@H](O)C2[C@]3(C)C(C[C@H]4OC(=O)[C@H](O)[C@]1(O)[C@@]24C)C(C)(O)C[C@H](O)[C@H]3O (stereo not given in full) | inactive | –
COc1cc(/C=C/C(=O)O[C@H]2[C@H](O)[C@@H](CO)O[C@@]2(CO)O[C@H]2O[C@H](CO)[C@@H](O)[C@H](O)[C@H]2O)cc(OC)c1O | inactive | –
Cc1c(C(=O)NCc2cccnc2)nn(-c2ccc(Cl)cc2Cl)c1-c1ccc(Cl)cc1 | inactive | –
COc1c2c(c(C)c3c1C(=O)OC3)O[C@@]1(C)CC(O)C(C(C)(C)O)[C@](C)(CCC(=O)O)[C@H]1C2 (stereo not given in full) | inactive | –
C/C=C/CCC1Cc2cc(O)c(CCCC)c(O)c2C(=O)O1 (stereo not given) | inactive | –
O=c1ccn(C2OC(CO)C(O)C2O)c(=O)[nH]1 (stereo not given) | inactive | –
CC(C)C1=CC2=CCC3[C@](C)(CCC[C@@]3(C)C(=O)O)C2CC1=O (stereo not given in full) | inactive | –
COC(=O)c1cc(OC)cc(OC)c1C(=O)c1c(OC)cc2c(c1O)C1CCC(O)C(C)(O2)O1 (stereo not given) | inactive | –
CC1=C2CC(=O)C(C)CC/C=C(\C)CC2OC1=O (stereo not given) | inactive | –

SMILES | Potency | outcome
COc1ccc(C2Oc3c(OC)cc(CCCO)cc3C2COC2OC(CO)C(O)C(O)C2O)cc1OC (stereo not given) | inactive | –
CC(NC(=O)[C@H](Cc1ccccc1)NC(=O)OCc1ccccc1)C(=O)CF (stereo not given in full) | inactive | –
CC/C=C\[C@H](O)[C@H](O)C1=C(C)C(=O)[C@]2(O1)C(=O)N[C@@](O)(C(=O)c1ccccc1)[C@@H]2O | inactive | –
C[C@@H]1CCC2C(C)(C)[C@H](O)CC[C@]2(C)[C@@]12Cc1c(O)cc3c(c1O2)CN([C@@H](CCC(=O)O)C(=O)O)C3=O (stereo not given in full) | inactive | –
CC(C)(C)c1ccc(C(=O)Nc2cn3cc(-n4ccnc4)ccc3n2)cc1 | inactive | –
CC1(C)CCCC2(C)C=C(C(=O)O)C(O)CC12 (stereo not given) | inactive | –
O[C@@](Cc1ncc(CC2(C(F)(F)F)CC2)[nH]1)(c1ccc(-n2cccn2)cc1)C(F)(F)F | inactive | –
CC1(C)O[C@@]2(C)CC[C@@H]1C[C@@H]2OC1OC(CO)C(O)C(O)C1O (stereo not given in full) | inactive | –
CC1OC(OC2C(CO)OC(OCC3OC(OC(=O)C45CCC(C)(C)CC4C4=CCC6C7(C)CCC(OC8OC(C(=O)O)C(O)C(OC9OC(CO)C(O)C(O)C9O)C8O)C(C)(C)C7CCC6(C)C4(C)CC5)C(O)C(O)C3O)C(O)C2O)C(O)C(O)C1O (stereo not given) | – | inactive [at 9.27 µM]
OCC(O)C(c1c[nH]c2ccccc12)c1c[nH]c2ccccc12 (stereo not given) | inactive | –
CC(=O)O[C@@H]1C(=O)C(C)=C(CCC(C)CC(=O)O)[C@@]2(C)CCCC(C)(C)C12 (stereo not given in full) | inactive | –
CC(C)=C1CC2[C@](C)(CC[C@@H](OC(=O)C3(C)OC3C)[C@@]2(C)O)CC1=O (stereo not given in full) | inactive | –
CC(=O)OC1C(C)C2C(OC3OC(CO)C(O)C(O)C3O)OC=C(C(=O)O)C2C1OC(=O)c1ccccc1 (stereo not given) | inactive | –
C[C@@H]1O[C@@H](O[C@H]2[C@H](O)[C@@H](O)[C@H](OC(=O)[C@]34CCC(C)(C)C[C@H]3C3=CCC5[C@@]6(C)CC[C@H](O[C@@H]7O[C@H](C(=O)O)[C@@H](O)[C@H](O)[C@H]7O)C(C)(C)C6CC[C@@]5(C)[C@]3(C)CC4)O[C@@H]2CO)[C@H](O)[C@H](O)[C@H]1O (stereo not given in full) | – | inactive [at 9.27 µM]
COc1ccc(C(=O)CC(=O)O)c2c1C=CC(C)(C)O2 | inactive | –
CC(C)C(C(=O)N1CCCC1C(=O)O)N(C)C(=O)C(O)Cc1ccccc1 (stereo not given) (H-[PhLac]-[NMeV]-Pro-OH; configuration not given here) | inactive | –
NC(=O)[C@H](O[C@@H]1O[C@H](CO)[C@@H](O)[C@H](O)[C@H]1O)c1ccccc1 | inactive | –
N[C@@H](CCNCc1ccc(Cl)cc1)C(=O)N1CCCCC1 | inactive | –
COc1cc2c(c(O)c1OC/C=C(\C)CC/C=C(/C)CCC=C(C)C)CN(C(CCC(=O)O)C(=O)O)C2=O (stereo not given) | inactive | –
C=C1C(OC(C)=O)CCC2(C)CC3(O)OC(=O)C(C)=C3CC12 (stereo not given) | inactive | –
